Among the data in PubChem BioAssay (NCATS) are outcome values, retold here.

Activity calls are given as the source filed them. The call rests on the fitted dose curve; in most records, active means well fitted inhibition curve with a large enough effect; inconclusive means small, poorly fitted or top-dose-only effect; inactive means no such curve, though single readings can be large or run the other way.

The test is described as follows: qHTS assay for measurement of the activity of small molecule inhibitors on Zika virus induced Caspase-3 activity in human astrocytoma cells (AID 1224859). Conditions: SNB-19 ZIKV-induced caspase-3/7, luminescence, 6 h; series mostly up to 45.7 µM. From the text:
National Center for Advancing Translational Sciences [NCATS]
Johns Hopkins University School of Medicine
Increase in the Caspase-3 activity indicates an activation of apoptosis cell death pathway caused by Zika virus infection in certain types of neuronal cells including human neural progenitor cells (hNPCs), astrocytes, and astrocytoma cell line (SNB-19). This cell-based caspase-3 activity assay measures the increased caspase-3 activity in the astrocytoma cell line (SNB-19) after a 6-hour Zika virus infection with a luminescence readout. A decrease in the luminescence signal in this assay by small molecule treatment indicates an inhibitory effect of that small molecule on the Zika virus induced caspase-3 activity that may correlate with its effect on reduction of Zika virus caused cell death.
The medium for SNB-19 cells is composed of RPMI 1640 (ATCC, Cat.# 30-2001), 10% fetal bovine serum (FBS) (GE healthcare Life Sciences, Cat.# SH30071.03), and 1% Pen/Strep (Gibco, Cat.# 15140-122). A Caspase-Glo 3/7 assay kit (catalog number G8092; Promega, Madison, WI) was used to detect caspase-3 activity induced by Zika virus infection in human cells. The reagent mixture was reconstituted as described in the protocol from the manufacturer. Polystyrene tissue culture treated and PDL coated white plates were obtained from Greiner Bio-One (Monroe, NC). Cells were seeded in 384- or 1536-well assay plates and cultured at 37 C with 5% CO2 for 16 to 20 hours. The typical cell seeding density in the 1536-well plate assay is 250 cells/well in 3ul medium for SNB-19 cells in tissue culture treated plates. Compounds were added to cells and incubated for one hour before addition of ZIKV solution to cells (2 FFU/cell). After incubation at 37 C with 5% CO2 for 6 hours, the reagent mixture of Caspase-Glo 3/7 assay kit was added to each well, followed by incubation at room temperature for 30 minutes. The luminescence intensity of the assay plates was measured using a ViewLux plate reader (PerkinElmer). Data were normalized by using the cell-containing wells without ZIKV as a negative control (0% induction of caspase 3/7 activity) and wells containing ZIKV infected cells (Caspase-3 activity induced) as a positive control (100% induction of caspase 3 activity). The percentage inhibitions of the increased Caspase-3 activity by small molecule inhibitors were then calculated.
On to `Cc1c(C)n(Cc2ccccc2)c2ccc(C(=O)OCCN(C)C)cc12`, for which the compound was called inactive. The entry for `C[N+]1(CCCCC[N+]2(C)CCCC2)CCCC1` is “inactive”.

Take `CC(=O)Oc1ccc(C(c2ccc(OC(C)=O)cc2)c2ccccn2)cc1`: the compound was called inactive. Regarding `COc1cc2c(cc1O)CC[C@@H]1[C@@H]2CC[C@]2(C)[C@@H](O)CC[C@@H]12`, the compound was classed as inactive. For the compound `COc1cc2c(cc1OC)[C@@H]1CC(=O)[C@@H](CC(C)C)CN1CC2`, the result was inactive. For the compound `CC(C)=CCC1C(=O)N(c2ccccc2)N(c2ccccc2)C1=O`, the result was inactive. The entry for `CCCCOc1ccc(C(=O)CCN2CCCCC2)cc1` is “inactive”; for `CN(C)CC/C=C1/c2ccccc2COc2ccc(CC(=O)O)cc21` it is “inactive”. `CNCC[C@@H](Oc1ccccc1C)c1ccccc1`: the outcome was inactive. Turning to `CCN1CCCC1=O`, the call was inactive.

Take `CC(C)(C)CC(C)(C)c1ccc(OCCOCC[N+](C)(C)Cc2ccccc2)cc1`: the compound was classed as inactive. As for `CC(O)(P(=O)(O)O)P(=O)(O)O`, the entry is “inactive”; as for `COc1cc(OC)cc(OC)c1`, “inactive”. Turning to `CCCCCCCCCCCCCCCCCC(=O)OCC(O)CO` (stereo not given), the compound was called inactive. The entry for `O=S1(=O)c2cccc3cccc(c23)N1CCCN1CCN(c2ccc(F)cc2)CC1` is “inactive”; for `CCOc1ccc2nc3cc(N)ccc3c(N)c2c1` it is “inactive”; for `CC(=O)Oc1ccc(C(=C2CCCCC2)c2ccc(OC(C)=O)cc2)cc1` it is “inactive”. In the case of `c1ccc(-c2ccc(C(c3ccccc3)n3ccnc3)cc2)cc1` (stereo not given), the call was inactive. The entry for `O=c1c(-c2ccccc2)c1-c1ccccc1` is “inactive”. As for `CN(C)CCOc1ccccc1Cc1ccccc1`, the entry is “inactive”; as for `CNCCC(Oc1ccccc1C)c1ccccc1` (stereo not given), “inactive”; as for `N[C@@H](Cc1cnc[nH]1)C(=O)O`, “inactive”. As for `O=C1c2ccccc2C(=O)C1c1ccccc1`, the entry is “inactive”; as for `CCCCCCCCCCOCC(O)CN` (stereo not given), “inactive”; as for `C[C@]12CC[C@@H]3c4ccc(O)cc4CC[C@H]3[C@@H]1C[C@@H](O)[C@@H]2O`, “inactive”.

With `CN(C)/N=N/c1nc[nH]c1C(N)=O`, the outcome was inactive.

Regarding `CC(C)COC(=O)c1ccc(N)cc1`, the call was inactive. The entry for `CC1(C)O[C@@H]2C[C@H]3[C@@H]4C[C@H](F)C5=CC(=O)CC[C@]5(C)[C@H]4[C@@H](O)C[C@]3(C)[C@]2(C(=O)CO)O1` is “inactive”; for `O=C(O)CNC(=O)c1ccccc1` it is “inactive”; for `O=C1OC2(c3ccc(O)cc3Oc3cc(O)ccc32)c2ccccc21` it is “inactive”. As to `CCCOC(C(=O)OC1CCN(C)CC1)(c1ccccc1)c1ccccc1`, the call was inactive. As for `CCC(NC(C)C)C(O)c1ccc(O)c(O)c1` (stereo not given), the entry is “inactive”; as for `COc1cc2c(cc1OC)C(=O)C(CC1CCN(Cc3ccccc3)CC1)C2` (stereo not given), “inactive”; as for `CC(C)N=C(N)/N=C(\N)Nc1ccc(Cl)cc1`, “inactive”. As for `CCCCOc1cc(C(=O)NCCN(CC)CC)c2ccccc2n1`, the result was inactive. `COc1ccc(/C=C/C(=O)c2ccc(OC)cc2OC)cc1`: the compound was called inactive. As for `COc1cccc(CCc2ccccc2OCC(CN(C)C)OC(=O)CCC(=O)O)c1` (stereo not given), the compound was called inactive. `CC(Cc1cccc(C(F)(F)F)c1)NCCOC(=O)c1ccccc1` (stereo not given): the compound was classed as inactive.

As for `CN1CCC(=C2c3ccccc3Sc3ccccc32)CC1`, the compound was called inactive. As for `CCCCC(=O)O[C@]1(C(=O)CO)CC[C@H]2[C@@H]3CCC4=CC(=O)CC[C@]4(C)[C@H]3[C@@H](O)C[C@@]21C`, the entry is “inactive”.
